Assay results: PubChem BioAssay (NCATS)
A number with no mark means an inactive call. Results filed as inconclusive are left out. A call without a number means that no potency is given here. Activity calls are given as the source filed them. Unless noted, calls follow the shape of the dose curve; as a rule, active = well fitted curve in the direction sought with a large enough effect; inconclusive = small, poorly fitted or top-dose-only effect, or another doubt; inactive = no such curve, though single readings can be large; an effect the other way counts as inactive or inconclusive.

Tests used:
[1] = qHTS for compounds that reverse cellular toxicity of Amyloid beta (A-beta) peptide in yeast: LOPAC Validation Assay (AID 720559)
Procedure, shortened: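 Yeast expressing toxic A-beta grown with pinned compounds at 30 C for 48 hr. Growth measured as absorbance at 600 nm; data normalized to DMSO and to an equimolar FeCl3/clioquinol mixture as positive control.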

[2] = qHTS for Activators of Parkin Expression: LOPAC Validation Assay (NLuc Reporter) (AID 720572)
Procedure, shortened: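 Neuronal cells with a Parkin promoter-driven FLuc/NLuc coincidence reporter were treated 24 h at 37 C in 7-point dose response (LOPAC). NLuc luminescence read after FLuc; signals normalized to DMSO and positive control (100%).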

[3] = qHTS for Activators of Parkin Expression: LOPAC Validation Assay (FLuc Reporter) (AID 720573)
Procedure, shortened: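 Neuronal cell line stably expressing FLuc/NLuc coincidence reporter under the Parkin promoter, 1,500 cells/well, dosed 24 h after seeding in 7-point series for 24 h at 37 C. FLuc luminescence read; normalized to DMSO and positive control (100%).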

[4] = qHTS assay for small molecule agonists of the antioxidant response element (ARE) signaling pathway measured by Nrf2-dependant transcriptional activity - cell viability counter screen (AID 720653; active = well fitted curve in the direction sought with a large enough effect in the repeat runs; an effect the other way counts as inactive or inconclusive); settings: ARE-bla HepG2 viability, CellTiter-Glo ATP luminescence, 16 h; stronger effect = lower value
Procedure, shortened: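 ARE-bla HepG2 cells treated with compounds for 16 h at 37C; this counter screen measures viability as intracellular ATP by CellTiter-Glo luminescence after 30 min at room temperature.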

| SMILES | outcome [1] | Potency [2] | Potency [3] | max response [4] [%] |
| --- | --- | --- | --- | --- |
| OC1(c2ccc(Cl)cc2)CCN(Cc2c[nH]c3ccccc23)CC1 | inactive | inactive |  |  |
| C=C(C)C1CC=C(C(=O)O)CC1 (centres undefined) | inactive | inactive |  |  |
| Cn1ccnc1 | inactive | inactive | inactive |  |
| O=C(O)C1=CC(=C(c2ccc(O)c(C(=O)O)c2)c2ccc(O)c(C(=O)O)c2)C=CC1=O | inactive | inactive | inactive |  |
| O=c1cc(-c2ccccc2)[nH]c2nc(Cl)ccc12 | inactive | inactive | inactive |  |
| Nc1nc2c(cnn2CCc2ccccc2)c2nc(-c3ccco3)nn12 | inactive | inactive |  |  |
| O=C1Nc2ccc(I)cc2/C1=C/c1cc(Br)c(O)c(Br)c1 | inactive | inactive | inactive |  |
| c1ccc2c(c1)CC(N1CCN(c3cccc4c3OCCO4)CC1)C2 | inactive | inactive | inactive |  |
| Oc1cc(O)c2c(c1)O[C@H](c1ccc(O)c(O)c1)[C@@H](O)C2 | inactive | inactive | inactive |  |
| O=C(O)C1CCNCC1 | inactive | inactive | inactive |  |
| CSC(=N)N | inactive | inactive | inactive |  |
| CCN(CC)CCOC(=O)c1cc(Cl)c(N)cc1OC | inactive | inactive | inactive |  |
| CCCCCCCCCCCCCCSCC(=O)O |  |  |  | 2.74 |
